Laboratory results from ChEMBL document CHEMBL3988442, “University of Dundee, Small-Polar-MMV Screening Library” (2021).
In all, about 48,000 compounds went through this assay and about 13,000 (27%) showed an effect of 50% or more. The list shows a part of the results.

What follows are molecules tested on Wolbachia pipientis (assay: Anti-Wolbachia Cell-Based Screen). Details: 5 µM.
Type: functional
Set-up: scale not given: in the data most compounds retested in dose-response had high values

| Compound | Percent Effect [%] |
| --- | --- |
| C[C@H]1C[C@@H]2CCN(Cc3nccs3)C[C@H]2O1 | -9.973 |
| COCCNC(=O)C[C@@H]1COC[C@H]2CN(Cc3cccnc3)C[C@@H]12 | 116.3 |
| CNS(=O)(=O)CC(=O)NC(C)Cc1ccccc1Br (stereo not given) | -19.16 |
| CN(C)CCN(Cc1ccco1)C(=O)Cc1cn2ccsc2n1 | 1.866 |
| CCN1C[C@@H]2CN(c3cc(OC)ncn3)CCC[C@]2(C(=O)O)C1.O=C(O)C(F)(F)F | -1.589 |
| Cl.O=C(Cc1ccc(F)cc1)N1CCN(CC(O)C2CC2)CC1 (stereo not given) | -12.59 |
| c1cc(CN2CCN(Cc3ccon3)C3(CCCCC3)C2)no1 | -15.56 |
| CCN(C)c1nccc(N2CCN[C@H]3CS(=O)(=O)C[C@H]32)n1 | -8.792 |
| O=C(O)C(F)(F)F.c1cc(CN2CC[C@@H]3CN(c4cnccn4)C[C@@H]3C2)ccn1 | 126.3 |
| Cl.O=C(N1CCOCC1)N1CCCC2(CCCNC2)C1 (stereo not given) | -22.36 |
| CS(=O)(=O)N1CCC2(CCCN(Cc3ccccn3)C2)C1.O=C(O)C(F)(F)F.O=C(O)C(F)(F)F (stereo not given) | -1.492 |
| COCCN1CCO[C@H]2CCN(C(=O)c3ccnnc3)CC[C@@H]21.O=C(O)C(F)(F)F | -6.928 |
| Cc1cccc(CN2C[C@@H]3OCCN(S(=O)(=O)N(C)C)[C@@H]3C2)n1 | 2.928 |
| N#Cc1cccnc1NCCNC(=O)N1CCN2CCCCC2C1 (stereo not given) | -6.324 |
| O=C(O)C(F)(F)F.O=C(O)C(F)(F)F.c1cnc(NC[C@H]2OC[C@@H]3CCN(Cc4ccsc4)C[C@@H]32)nc1 | 103.6 |
| Cc1cccc(CN2C(=O)C[C@H]3[C@@H]2CCN3Cc2nccs2)n1.O=C(O)C(F)(F)F.O=C(O)C(F)(F)F | 101.6 |
| Cc1ccc(N2CCC3(CN(CCO)CCC3(F)F)C2)nn1.O=C(O)C(F)(F)F (stereo not given) | 100.9 |
| Cc1cnc(N2C[C@H]3CCN(CC4CC4)C[C@@H]3C2)nc1.O=C(O)C(F)(F)F | 6.173 |
| Cc1ccc2c(n1)N(C)CCN(CCN1CCCC1)C2.O=C(O)C(F)(F)F.O=C(O)C(F)(F)F.O=C(O)C(F)(F)F | 31.59 |
| NC(=O)c1cnn2c1NCC(CNCC1(c3ccccc3)CCC1)C2 (stereo not given) | 92.2 |
| O=C(O)C(F)(F)F.c1cnc(N2CCOCC3(CN(Cc4cc[nH]n4)CCO3)C2)nc1 (stereo not given) | 10.86 |
| Cc1ncc(CC(=O)N2C[C@@H]3CC[C@H](C2)N(CC2CCC2)C3)c(=O)[nH]1 | 1.908 |

| Compound | Percent Effect [%] |
| --- | --- |
| CN(C)CCN1CCN(Cc2ccco2)Cc2cccnc21.O=C(O)C(F)(F)F.O=C(O)C(F)(F)F.O=C(O)C(F)(F)F | 95.25 |
| Cc1noc(C)c1C(=O)N1CCC2(CC1)c1nc[nH]c1CCN2C | 14.77 |
| CCS(=O)(=O)N1CCc2ccc(NC(=O)Nc3cccc(C#N)c3)cc21 | 97.92 |
| CCCN1CCC(c2nc3ccc(C)cn3n2)CC1.O=C(O)C(F)(F)F | 104.2 |
| CN1CCN(C(=O)c2cn(Cc3ccccc3)c3ncccc23)CC1 | 129.1 |
| O=C(O)C(F)(F)F.O=C(O)C(F)(F)F.c1ccc(OCC2C[C@@H]3[C@@H](C2)OCCN3Cc2ccoc2)nc1 (stereo not given in full) | 92.52 |
| COc1cccc(CC(C)NC(=O)NCCNC(C)=O)c1 (stereo not given) | -2.176 |
| O=S(=O)(NC[C@H]1C[C@@H]2CCN1C[C@@H]2CN1CCCC1)c1ccc(Cl)cc1 | 14.89 |
| Cc1nnc(N2CCCC3(CN(Cc4ccncc4)CCO3)C2)o1.O=C(O)C(F)(F)F.O=C(O)C(F)(F)F (stereo not given) | -4.396 |
| Cc1ncsc1CN1C[C@H](OCc2ccncc2)[C@H]2OCCC[C@H]21.O=C(O)C(F)(F)F.O=C(O)C(F)(F)F | -13.88 |
| Cc1nc(CN2CCO[C@H]3CN(C(=O)Cc4cccs4)C[C@H]32)cs1 | 2.702 |
| O=C(c1ccco1)N1CCO[C@@H]2CNC[C@@H]21 | 105.9 |
| O=C(c1cccnc1)N1C[C@@H]2CC[C@H](C1)N(Cc1ncc[nH]1)C2 | -11.14 |
| COc1cccc(CCNCc2c(C)nn(C)c2N(C)C)c1 | -6.952 |
| CCN1CCOCC2(CCCN(C(=O)c3conc3C)C2)C1.O=C(O)C(F)(F)F (stereo not given) | 89.52 |
| Cc1cccnc1CC(C)NC1Cc2ccccc2C1 (stereo not given) | -26.27 |
| CCCNC(=O)c1cn(C(C)(C)C)c2ncccc12 | 115.3 |
| CC(C)N1CCOCC2(CN(Cc3ccccn3)CCO2)C1.O=C(O)C(F)(F)F.O=C(O)C(F)(F)F.O=C(O)C(F)(F)F (stereo not given) | -11.42 |
| Cc1cc(CN2C[C@@H]3COC[C@]3(c3nnc(C)o3)C2)no1 | 12.18 |
| CC(=O)N1CC2(CCNCC2)c2cc(C)ccc21 | -30.16 |
| CCN(CC)C[C@H]1CN2CC[C@H]1C[C@@H]2CNC(=O)Nc1ccsc1 | 12.78 |
| COCCn1c(C(=O)NCc2n[nH]c(C)n2)cc2ccccc21 | -4.273 |

| Compound | Percent Effect [%] |
| --- | --- |
| Cn1cc(N2C(=O)CC[C@@H]3[C@H]2CCN3Cc2ccncc2)cn1.O=C(O)C(F)(F)F.O=C(O)C(F)(F)F | -8.311 |
| CCc1noc(C(C)N2CCNCC2)n1 (stereo not given) | 13 |
| CN1CCN(c2ncccn2)CC12CCC(=O)N(CC1CC1)CC2 (stereo not given) | -4.361 |
| N#CC1(c2ccccc2)CCN(C(=O)C2CCCN(CC(N)=O)C2)CC1 (stereo not given) | -8.527 |
| CCN1C(=O)C2(CCCCC2)NC12CCSCC2 | -2.409 |
| Cc1ncsc1CN1CC[C@H]2C[C@H](c3ccncn3)O[C@@H]2C1 | -3.058 |
| CS(=O)(=O)N[C@@H]1CN(Cc2ccncc2)C[C@@H]2CCCO[C@@H]21.O=C(O)C(F)(F)F.O=C(O)C(F)(F)F | -0.6746 |
| Cc1cccnc1CN1CCC2(CC(Nc3ccncn3)C2)C1 (stereo not given) | 130.7 |
| CC(Cn1cccn1)NCc1csc2c1CCCC2 (stereo not given) | 12.25 |
| Cc1cc(CN2C[C@@H]3CCCO[C@@H]3[C@H](Nc3ccccn3)C2)no1.O=C(O)C(F)(F)F.O=C(O)C(F)(F)F | 7.146 |
| O=C(NCc1ccccn1)[C@]12COC[C@H]1CN(Cc1ccsc1)C2.O=C(O)C(F)(F)F.O=C(O)C(F)(F)F | 103 |
| O=C(CC1CC1)N[C@@H]1CN(Cc2ccccn2)C[C@@H]2CCCO[C@@H]21.O=C(O)C(F)(F)F.O=C(O)C(F)(F)F | -3.839 |
| CC[C@H]1CN2CC[C@H]1C[C@@H]2CNCc1ccc2c(c1)OCO2 | 5.104 |
| Cc1cccc(CN2CC[C@@H]3[C@@H]2CCN3C(=O)Cc2cccs2)n1.O=C(O)C(F)(F)F.O=C(O)C(F)(F)F | 101.6 |
| Fc1cccnc1N1CCOCC2(CCCNC2)C1 (stereo not given) | -2.668 |
| Cc1ccccc1C1(CN)CCOCC1 | 1.37 |
| O=S(=O)(c1ccc(Cl)cc1)N1C[C@@H]2CCN[C@@H]2C1 | -24.32 |
| CC[C@H](C)[C@@H](CO)NC(C)Cc1ccc(Cl)cc1 (stereo not given in full) | 125.5 |
| CC[C@H](C)[C@@H](CO)NC(C)Cc1ccc(F)cc1 (stereo not given in full) | 95.88 |
| Cc1ccc(-c2noc(CC[C@@H]3CCCN4CCCC[C@H]34)n2)nn1 | -24.46 |
| O=C(NCc1ccccn1)[C@]12COC[C@H]1CN(C1CCC1)C2.O=C(O)C(F)(F)F.O=C(O)C(F)(F)F | -13.49 |
| Cc1ccc(N2C[C@@H]3CN(Cc4ccsc4)CCO[C@@H]3C2)nn1.O=C(O)C(F)(F)F.O=C(O)C(F)(F)F | -3.128 |

| Compound | Percent Effect [%] |
| --- | --- |
| COc1ccc(C(=O)C2CCCN(Cc3ccncc3)C2)c(OC)c1 (stereo not given) | -2.027 |
| CC(C)CN1CCCC2(CCN(c3ccc(C#N)cn3)C2)C1.O=C(O)C(F)(F)F (stereo not given) | -6.214 |
| O=C(O)C(F)(F)F.O=C(O)C(F)(F)F.c1cncc(COC[C@@H]2CCC[C@]23CNCCO3)c1 | 101.8 |
| Cc1nc(N(C)C)nc2c1COCC21CCN(CC2CC2)C1.O=C(O)C(F)(F)F (stereo not given) | 103 |
| COCCN1C[C@@H]2[C@@H](OC)CCN(Cc3cccc(C)n3)[C@@H]2C1.O=C(O)C(F)(F)F.O=C(O)C(F)(F)F.O=C(O)C(F)(F)F | 0.3153 |
| CC(Cn1ccnc1)NCc1ccc2nonc2c1 (stereo not given) | -7.482 |
| O=C(N1CCCO1)[C@@]12CCO[C@@H]1CCN(Cc1ccccn1)C2.O=C(O)C(F)(F)F.O=C(O)C(F)(F)F | 114.4 |
| CCN1CCOCC2(C1)CN(C(=O)c1c(C)noc1C)CCO2 (stereo not given) | 103.8 |
| Cc1cc(C(=O)N2CCC3(CCN3Cc3ccc(F)cc3)C2)no1.O=C(O)C(F)(F)F (stereo not given) | -18.68 |
| O=C(CC1CCCC1)N1C[C@@H]2C[C@H]1CN2 | -37.69 |
| COCCCN1CCCC12CCN(Cc1cccnc1OC)CC2.O=C(O)C(F)(F)F.O=C(O)C(F)(F)F | -1.56 |
| COCCN1C[C@@H](C)[C@@]2(COCCN(C(=O)c3ccno3)C2)C1.O=C(O)C(F)(F)F | 2.349 |
| COc1ccccc1OCCCN1CC=C(c2cnn(C)c2)CC1 | 5.6 |
| O=C(Cn1ccc2c(Cl)cccc21)N1CCC2(CC1)OCCO2 | 11.16 |
| Cc1noc(C)c1CN1CCOC2(CCCN(c3nccs3)C2)C1 (stereo not given) | -30.09 |
| Cc1cc(NCCc2c[nH]cn2)nc(-c2cccnc2)n1 | 99.48 |
| COc1cc(C2(C(=O)NCCn3ccnc3)CCCC2)ccc1C | 17.74 |
| COCCN1CCN(Cc2cccnc2)[C@H]2CS(=O)(=O)C[C@H]21 | 6.429 |
| CCN1CCN(C)C(=O)C12CCN(C(=O)Cc1ccccn1)CC2.O=C(O)C(F)(F)F | 105.5 |
